Data reported in PubChem BioAssay (NCI).
About 83,000 compounds went through this panel and 20% of them were active in at least one assay; those are over-represented in the sample as a whole.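 Cells were grown in 96-well plates and exposed to the test compound at a single concentration for 48 hours; results are reported as percent growth, with values below 10 considered active.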 The source made the active and inactive calls.

Tests used:
Assay in all cases: NCI-60 one-dose screen, 48 h (100 = growth as untreated, 0 = no growth, -100 = all killed)
Settings in all cases: 10 µM unless noted
[1] = test system: HCT-15 colon
[2] = test system: HT29 colon
[3] = test system: SNB-75 CNS
[4] = test system: SNB-19 CNS
[5] = test system: U251 CNS
[6] = test system: SK-MEL-5 melanoma
[7] = test system: UACC-62 melanoma
[8] = test system: LOX IMVI melanoma
[9] = test system: SK-MEL-28 melanoma
[10] = test system: SK-MEL-2 melanoma
[11] = test system: EKVX NSCLC
[12] = test system: SN12C renal
[13] = test system: TK-10 renal
[14] = test system: ACHN renal
[15] = test system: CAKI-1 renal
[16] = test system: A498 renal
[17] = test system: CCRF-CEM leukemia
[18] = test system: UO-31 renal
[19] = test system: MOLT-4 leukemia

Measured: growth

COc1ccc2c(c1)O/C(=C\c1cccc(OCC(=O)Nc3nc4c(s3)CCCC4)c1)C2=O
active: [8] -100% | [15] -100% | [17] -67.9%
inactive: [1] 84.8% | [2] 84.7% | [3] 29.3% | [4] 76.1% | [5] 73.1% | [6] 97.9% | [7] 76.1% | [9] 114% | [10] 82.5% | [11] 90.2% | [12] 53.8% | [13] 115% | [14] 97.4% | [16] 88.8%

CN1CCN(c2ccc3nc(-c4ccc(OCCCCN5CCN(CCCCN6C(=O)c7cccc8cccc(c78)C6=O)CC5)cc4)[nH]c3c2)CC1
inactive: [1] 76.2% | [2] 60.3% | [3] 36.4% | [4] 84.2% | [5] 64.8% | [6] 69.1% | [7] 95.4% | [8] 47.1% | [9] 24.6% | [10] 79.2% | [11] 78.9% | [12] 73.8% | [18] 16.7% | [13] 88.4% | [14] 89% | [15] 33.1% | [17] 26.2% | [19] 52%

CCNc1ncnc2c1cnn2C1CCCO1 (stereo unspecified)
inactive: [1] 106% | [2] 119% | [3] 89.4% | [4] 105% | [5] 107% | [6] 105% | [7] 107% | [8] 111% | [9] 107% | [10] 116% | [11] 115% | [12] 103% | [18] 86% | [13] 116% | [14] 104% | [15] 101% | [17] 87.6%

O=C(CN1C(=O)/C(=C/c2ccc(Cl)cc2)SC1=S)NCCCN1CCOCC1
inactive: [1] 93.1% | [2] 114% | [3] 92.8% | [4] 97.9% | [5] 98.4% | [6] 95.7% | [7] 97% | [8] 90.5% | [9] 101% | [10] 111% | [11] 90.7% | [12] 94.7% | [18] 83.2% | [13] 117% | [14] 94.6% | [15] 89.4% | [17] 105% | [19] 102%

CCCc1cc(=O)n2c(C(=O)Nc3cccc(C(=O)OCC)c3)c(C(=O)Nc3ccc(F)cc3)sc2n1
active: [16] 8.74% [30 µM]
inactive: [1] 66.4% [30 µM] | [2] 67.5% [30 µM] | [3] 25.6% [30 µM] | [4] 43.8% [30 µM] | [5] 13.2% [30 µM] | [6] 66.6% [30 µM] | [7] 104% [30 µM] | [8] 46.8% [30 µM] | [9] 88.3% [30 µM] | [10] 63.4% [30 µM] | [11] 92.8% [30 µM] | [18] 15.7% [30 µM] | [13] 45% [30 µM] | [14] 38.9% [30 µM] | [15] 17.3% [30 µM] | [17] 40.9% [30 µM] | [19] 127% [30 µM]

Cn1cccc1-c1nc2c3c(ccc2[nH]1)C(=O)c1ccccc1C3=O
inactive: [1] 82.1% | [2] 104% | [3] 137% | [4] 105% | [5] 87.5% | [6] 90.4% | [7] 80.5% | [8] 88.9% | [9] 117% | [10] 91.4% | [11] 65.2% | [18] 58.7% | [13] 98.7% | [14] 80.7% | [15] 96.3% | [16] 88.7% | [17] 78.9% | [19] 62.1%

CCCc1cc(=O)n2c(C(=O)Nc3ccc(F)cc3)c(C(=O)Nc3ccc(F)cc3)sc2n1
inactive: [1] 83% [30 µM] | [2] 53.8% [30 µM] | [4] 48.4% [30 µM] | [5] 41.6% [30 µM] | [6] 82.8% [30 µM] | [7] 84% [30 µM] | [8] 65.1% [30 µM] | [9] 77.7% [30 µM] | [10] 70.7% [30 µM] | [11] 62.5% [30 µM] | [12] 65.7% [30 µM] | [18] 19.3% [30 µM] | [13] 38.9% [30 µM] | [14] 48.4% [30 µM] | [15] 44.3% [30 µM] | [17] 77.1% [30 µM] | [19] 97.9% [30 µM]
active: [3] -15.9% [30 µM]

Cc1cc2c3ccccc3ccc2[n+]2ccccc12
inactive: [1] 105% | [2] 69% | [3] 14.6% | [7] 59.8% | [8] 74.4% | [9] 14.9% | [10] 40.5% | [11] 14.5% | [18] 56.9% | [13] 88.4% | [14] 95.1% | [17] 48.7%
active: [4] 4.52% | [5] 6.05% | [6] -44.8% | [12] -7% | [16] 9.14%
